The sample as a whole holds a higher share of hits than the screen did.
SARS PLP yeast: qHTS of Yeast-based Assay for SARS-CoV PLP; S. cerevisiae expressing SARS-CoV PLpro, growth rescue; Potency, µM (doses to about 32.9 µM), for the others: at the top dose activity, positive = growth rescue, hits mostly activators; 0.19% of 330,000 active; AID 485353, 2010; calls by dose curve; also: potency is read from the fitted curve at half-maximal effect; 0% is about no effect; nearly all actives have a fitted effect of over 55% in size
Tb PYK inh: qHTS of Trypanosoma Brucei Inhibitors | pyruvate kinase (Trypanosoma brucei), Q57TT1 | TbPYK enzyme, Kinase-Glo Plus ATP luminescence, 45 min | Potency, µM (highest dose often 76.8 µM), for inactives: at the top dose activity, negative = inhibition, most hits filed as inhibitors | 0.12% of 410,000 active | AID 624173, 2012; also: potency is read from the fitted curve at half-maximal effect; % is scaled to controls: 0 for no effect and ±100 for the full control effect; nearly all actives have a fitted effect of over 50% in size
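TbPYK + substrate in 50 mM TEA pH 7.2, 100 mM KCl, 10 mM MgCl2, 0.05% BSA, 0.01% Tween-20; cpd pinned; ADP 130 uM final; 45 min RT; Kinase-Glo Plus 10 min; luminescence endpoint.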
Shiga inhibitor: A qHTS for Small Molecule Inhibitors of Shiga Toxin; 9.2% of 290,000 active; Vero cells, Shiga toxin protein synthesis inhibition reporter; inhibition, % at 38.7 µM; in the data active = inhibition mostly above about 28%, no sharp cut-off; inactive = mostly below about 43%; also: 0% is about no effect
CHX counter: Cycloheximide Counterscreen for Small Molecule Inhibitors of Shiga Toxin. cell reporter, cycloheximide protein synthesis inhibition counterscreen. max response, %. 12% of 300,000 active. AID 2314, 2010; in the data active = max response mostly above about 13%, no sharp cut-off; inactive = mostly below about 14%; also: read at 38.3 µM for the half of the compounds with a filed dose; 0% is about no effect
NS1 function inh: qHTS Assay for Inhibitors of Influenza NS1 Protein Function; Potency, µM (series often up to 46.1 µM), for the others: at the highest dose activity, positive = more growth; 0.4% of 270,000 active; AID 2326, 2010; calls by dose curve; also: potency is read from the fitted curve at half-maximal effect; actives are rising curves; nearly all actives have a fitted effect of over 50% in size
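A cell-based growth assay was used: compounds that relieve NS1-induced slow growth of budding yeast raise OD600. Assay medium was yeast nitrogen base with ammonium sulphate and -URA supplement, pH 6.0, with 2% galactose.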
LmPK inhibitor: qHTS Assay for Inhibitors of Leishmania Mexicana Pyruvate Kinase (LmPK) | Q27686 | purified LmPK, Kinase-Glo ATP luminescence, 1 h | Potency, µM (highest dose often 57.5 µM), for inactives: at the top dose activity change, negative = inhibition, usual class: inhibitors | 0.37% of 290,000 active | AID 1721, 2009; also: potency is read from the fitted curve at half-maximal effect; % is scaled to controls: 0 for no effect and ±100 for the full control effect
Target sequence (Q27686 whole entry, looked up): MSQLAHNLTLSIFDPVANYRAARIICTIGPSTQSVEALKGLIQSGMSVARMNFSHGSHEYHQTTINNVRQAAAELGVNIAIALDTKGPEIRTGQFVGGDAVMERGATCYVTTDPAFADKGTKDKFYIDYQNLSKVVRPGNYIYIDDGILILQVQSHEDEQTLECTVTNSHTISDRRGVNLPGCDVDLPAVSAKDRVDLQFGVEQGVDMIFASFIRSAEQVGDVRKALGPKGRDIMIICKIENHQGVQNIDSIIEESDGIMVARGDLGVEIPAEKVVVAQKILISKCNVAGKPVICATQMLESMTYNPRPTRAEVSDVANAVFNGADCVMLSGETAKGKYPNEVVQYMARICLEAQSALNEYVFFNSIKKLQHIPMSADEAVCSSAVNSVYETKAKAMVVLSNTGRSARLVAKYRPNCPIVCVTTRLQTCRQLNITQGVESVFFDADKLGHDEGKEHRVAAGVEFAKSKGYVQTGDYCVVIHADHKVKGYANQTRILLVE
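Kinase-Glo luminescence read after 1 h RT reaction of 0.1 nM LmPK with 0.5 mM PEP and 0.1 mM ADP. Activity scaled between uninhibited and enzyme-free controls.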
* hit, by the source's call; u = inconclusive; x = no result given; [ ] = another dose, or the depositor's remark. Unless noted, calls follow the shape of the dose curve; as a rule, active = well fitted curve in the direction sought with a large enough effect; inconclusive = small, poorly fitted or top-dose-only effect, or another doubt; inactive = no such curve, though single readings can be large; an effect the other way counts as inactive or inconclusive.

SMILES	SARS PLP yeast	Tb PYK inh	Shiga inhibitor	CHX counter	NS1 function inh	LmPK inhibitor
CCSc1nc2sc3c(c2c2[n+]1CC(CBr)O2)CCCC3 (configuration not stated)	-0.1%	-1.1%	36.2	17.4*	2.3%	1.6%
Cc1cc2nn(-c3ccc(F)cc3)nc2cc1N	2.8%	-11.0%	x	57.8*	u	-25.2%
COC(=O)c1cn[nH]c1NC(=S)Nc1ccc(C)cc1Cl	-6.2%	-1.2%	74.5*	27.2*	-8.9%	-0.1%
O=C(c1cccs1)N1CCOCC1	-1.5%	8.0%	16.3	-1.2	1.7%	2.7%
CCOC(=O)c1ccc(COC(=O)c2cc3ccccc3oc2=O)o1	-0.3%	2.4%	39.6	28.3*	-17.6%	5.5%
N[C@@H](CP(=O)(O)O)C(=O)O	x	x	x	x	-0.3%	x
Cc1ccccc1CNC(=O)Cn1ncn2nc(-c3cccs3)cc2c1=O	x	-14.0%	x	x	x	x
Cc1cc(OCC#N)nc(N)n1	0.1%	-0.8%	-4.9	-1.9	2.4%	2.0%
Cc1ccc(/C=N/N2CCOCC2)s1	1.4%	-2.7%	68.2*	46.4*	0.3%	-9.9%
NC(=O)c1c(NC(=O)c2ccccc2Cl)sc2c1CCC2	-3.2%	6.6%	50.6*	38.4*	-7.3%	0.1%
Cc1cc(C)n(-c2ccc(C(=O)NC3CCCCC3)cc2)n1	-7.0%	-5.4%	39.7*	21.0	x	-1.4%
Cc1ccc(OCC(=O)c2c[nH]c3ccccc23)c([N+](=O)[O-])n1	0.9%	3.9%	80.6*	51.2*	x	-0.1%
COc1ccc(C(=O)NCCc2nnc(SCC(=O)Nc3ccccc3F)n2C)cc1	-1.7%	-11.6%	-1.6	-2.2	-0.9%	0.2%
CC(C)N(Cc1ccccc1)C(=O)COC(=O)c1cc(S(=O)(=O)N(C)C)ccc1N1CCCC1	-4.1%	-5.9%	x	x	x	x
COc1cccc(-c2n[nH]nc2C2=CC(=O)C[C@H](c3ccc(F)cc3)C2)c1	x	-6.7%	x	x	x	x
COc1ccc(-c2nsc3c(N4CCCC4)ncnc23)cc1	2.5%	0.4%	118.2*	49.1*	-12.6%	-19.0%
CCc1ccc(NC(=O)c2ccc3ncsc3c2)cc1	4.6%	x	67.6*	44.0*	-62.2%	-5.0%
Cc1ccc(C(=O)OCC(=O)c2c[nH]c3ccccc23)cc1	-12.2%	-1.4%	81.2*	48.1*	10.0%	-0.4%
Cn1c2ccccc2c2cnn(CC(=O)O)c(=O)c21	2.3%	-2.3%	28.3	-2.6	7.6%	1.5%
CC1=C(C(=O)N(C(C)C)C(C)C)CC(CC(=O)NCc2cccs2)C(=O)N1CCCN1CCCC1=O (configuration not stated)	x	-4.9%	x	x	x	x
Oc1[nH]c2ccccc2c1C=Nc1ccccc1	-2.5%	-3.0%	74.0*	33.1*	-5.9%	-4.3%
O=C(CSc1nccc(=O)[nH]1)Nc1ccc2c(c1)OCCO2	1.3%	-1.2%	154.6*	41.6*	x	7.2%
Cc1c(CCC(=O)NCCc2ccccc2)c(=O)oc2cc(O)ccc12	x	0.5%	x	x	x	x
Cc1cccc(NC(=O)N2CCN(C(=O)c3nsc4ccccc34)CC2)c1C	x	-0.7%[15.4 µM]	x	x	x	x
COc1ccc(C(=O)n2cnnc2N)cc1	-2.0%	3.2%	-16.5	-2.0	-15.4%	-5.5%
SMILES	SARS PLP yeast	Tb PYK inh	Shiga inhibitor	CHX counter	NS1 function inh	LmPK inhibitor
O=C(/C=C/c1ccc(Cl)c([N+](=O)[O-])c1)Nc1ccc(NC(=O)c2ccco2)cc1	14.2%	-4.0%	-14.2	-1.1	2.2%	-0.1%
N/C(=N\c1nc2ccccc2o1)NC(=O)c1cccc(Br)c1	0.2%	-14.3%	1.0	35.4	-2.9%	-0.1%
CC(C)Nc1nc(NC(C)C)nc(SCCOC(=O)Nc2ccc(Cl)cc2Cl)n1	-77.6%	3.7%	-5.7	21.5*	-16.4%	-1.0%
CC(C)(CNc1ccc([N+](=O)[O-])cc1C#N)N1CCOCC1	0.1%	-1.3%	5.3	-1.2	x	-4.2%
CC(C)=CCC[C@](C)(O)C1CC[C@]2(C)[C@@H]1CC[C@@H]1[C@@]3(C)CCC(=O)C(C)(C)[C@@H]3CC[C@]12C (some centres not stated)	x	x	-4.1	-6.2	x	x
c1csc(-c2noc(CN3CCOCC3)n2)c1	-0.4%	3.1%	41.2*	31.1*	4.1%	-4.6%
CCOC(=O)c1ccc(Oc2c(C)oc3cc(OS(C)(=O)=O)ccc3c2=O)cc1	-9.7%	0.8%	13.6	-1.4	6.5%	1.2%
Cc1ccc(-c2nc3ccccn3c2Nc2ccc3c(c2)OCO3)cc1	x	-1.4%	x	x	x	x
O=C(NC1CC(=O)N(c2cccc(F)c2)C1)c1ccc(Br)o1 (configuration not stated)	x	2.7%	x	x	x	x
Cn1nnnc1SCC(=O)Nc1nc2c(s1)CCCC2	2.7%	-8.9%	69.9*	42.1*	5.9%	-1.9%
CC1CCN(C(=S)c2ccc(N(C)C)cc2)CC1	0.4%	-12.1%	62.3*	14.9	-0.1%	4.4%
Cc1cc(OCc2nc3ccccc3s2)ccc1N	-1.1%	-20.7%	111.7*	59.4*	6.7%	-13.1%
CN(C)c1ccc(S(=O)(=O)N(C)C)cc1NC(=O)Cc1cccc2ccccc12	-0.2%	4.7%	-5.1	3.5	12.1%	6.9%
BrC(=C\c1ccccc1)/C=N/N1CCN(c2ccccn2)CC1	-29.0%	4.4%	38.5*	40.3*	-16.0%	0.4%
CC(C)c1nnc(NC(=O)c2nc(S(=O)(=O)Cc3ccccc3F)ncc2Cl)s1	0.3%	-9.4%	105.7*	56.5*	26.9%	-8.5%
CCOc1ccc(NC(=O)C2(c3cccs3)CCOCC2)cc1	x	-0.8%	x	x	x	x
COc1cccc(C2=NOC(C(=O)Nc3ccc(OC)c(OC)c3)C2)c1 (configuration not stated)	3.4%	-1.8%	6.5	17.5*	-70.3%	-1.5%
COc1ccc(SCC(Cc2ccccc2)N2CCN(CC(C)C)CCC2=O)cc1 (configuration not stated)	x	x	53.1*	29.8*	x	x
O=C(COc1ccccc1)c1cn(Cc2ccccc2)c2ccccc12	-7.7%	-7.7%	35.5	17.6*	-1.5%	4.4%
Cc1cc(NC(=O)/C(C#N)=C\c2ccc(-c3ccc(SC(F)F)cc3)o2)n(-c2ccccc2)n1	x	-0.3%	x	x	x	x
Cc1ccc(CC(=O)NCCCn2ccnc2)cc1	1.0%	-9.4%	-2.5	-1.1	x	2.8%
Cc1ccccc1Nc1c(-c2ccc(N3CCOCC3)cc2)nc2ccc(Br)cn12	x	2.2%	x	x	x	x
CC(=O)Nc1ccc(C(=O)Nc2ccc3c(c2)OCCO3)cc1	0.4%	3.1%	42.0*	27.1*	3.0%	-0.6%
O=C(COc1ccc2c(c1)CCC2)N1CCc2ccccc21	0.2%	u	98.1*	42.7*	-20.4%	4.1%
COc1cccc(N2CCN(c3ncnc4c3cnn4-c3ccc(C)cc3C)CC2)c1	8.4%	5.2%	40.6	17.1*	19.6%	3.3%
COc1ccc(-c2[nH]c(-c3ccccc3)nc2SCC(=O)Nc2ccc3c(c2)OCCO3)cc1	x	-20.7%	x	x	x	x

Assay outcomes: PubChem, National Center for Advancing Translational Sciences (NCATS)
